Screening results deposited in PubChem BioAssay by National Center for Advancing Translational Sciences (NCATS).
Shown are actives, neighbours in structure and some others; about 11% of the full set was active somewhere.
NS1 inh – qHTS Assay for Inhibitors of Influenza NS1 Protein Function. Potency, µM (doses to about 46.1 µM), without a hit: at the highest dose activity, positive = more growth. 0.4% of 270,000 active. AID 2326, 2010; calls by dose curve; also: actives are rising curves; nearly all actives have a fitted effect of over 50% in size
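Recovery from NS1-induced slow growth read by OD600 in budding yeast switched to galactose assay medium (pH 6.0, -URA) at 1:100 dilution. Compound 23 nl per well; the matching strain lacking NS1 serves as control.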
Sm TGR inh – qHTS Assay for the Inhibitors of Schistosoma Mansoni Peroxiredoxins | Schistosoma mansoni thioredoxin glutathione reductase (TGR), Q962Y6 | purified TGR, DTNB reduction, TNB absorbance 405 nm | Potency, µM (top dose mostly 114 µM), without a hit: top-dose activity change, negative = inhibition, most hits filed as inhibitors | 3% of 360,000 active | AID 485364, 2010; also: % is scaled to controls: 0 for no effect and ±100 for the full control effect; nearly all actives have a fitted effect of over 60% in size
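TGR 20 nM + NADPH 100 uM (dispensed conc.), cpd preinc 15 min RT; start with NADPH (500 uM addition) then DTNB (15 mM addition). Kinetic TNB absorbance, 405 nm filter. Four-parameter Hill fit across titration.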
Pf growth 48h – Primary qHTS for delayed death inhibitors of the malarial parasite plastid, 48 hour incubation | 5.9% of 310,000 active | Potency, µM (series often up to 28.7 µM), for the others: at the highest dose activity change, negative = inhibition, most hits filed as inhibitors | P. falciparum luciferase growth in erythrocytes, 48 h; also: % is scaled to controls: 0 for no effect and ±100 for the full control effect
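A one-generation exposure of luciferase-tagged malaria parasites in RPMI 1640/Albumax erythrocyte culture, 37 C and 5% CO2. Inhibition is inferred from decreased luminescence after adding detection reagent.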
Pf growth 96h – Primary qHTS for delayed death inhibitors of the malarial parasite plastid, 96 hour incubation; Potency, µM (doses to about 28.7 µM), for the others: at the top dose activity change, negative = inhibition, usual class: inhibitors; 6.9% of 320,000 active; P. falciparum luciferase reporter growth, 96 h; also: % is scaled to controls: 0 for no effect and ±100 for the full control effect
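P. falciparum expressing integrated firefly luciferase grown in erythrocytes (2% hematocrit, 0.05% parasitemia final) with compounds for 96 hours at 37 C, 5% CO2. Growth inhibition read as loss of luminescence after adding luciferase detection reagent.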
AMA1 RON2 block – qHTS for Inhibitors of AMA1-RON; Towards Development of Antimalarial Drug Lead: Primary Screen; Potency, µM (top dose mostly 58.2 µM), for the others: at the highest dose activity change, negative = inhibition, usual class: inhibitors; 0.2% of 360,000 active; Plasmodium falciparum AMA1 (3D7) - RON2 peptide interaction; AlphaScreen AMA1-biotinylated RON2 peptide binding;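 also: 0% = vehicle wells and -100% = peptide control; nearly all actives have a fitted effect of over 45% in size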
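AMA1 (3D7) with his tag at 25 nM final met compounds first, then biotinylated RON2 peptide at 25 nM; detection used donor plus acceptor beads, 10 µg/mL apiece, read by AlphaScreen after 30 min at room temperature.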
* hit, by the source's call; i = inactive; u = inconclusive; x = no result given; [ ] = another dose, or the depositor's remark. Unless noted, calls follow the shape of the dose curve; as a rule, active = well fitted curve in the direction sought with a large enough effect; inconclusive = small, poorly fitted or top-dose-only effect, or another doubt; inactive = no such curve, though single readings can be large; an effect the other way counts as inactive or inconclusive. Potency is read from the fitted curve at half-maximal effect.

SMILES | NS1 inh | Sm TGR inh | Pf growth 48h | Pf growth 96h | AMA1 RON2 block
O=C(Nc1nccs1)C(Cl)(Cl)Cl | -24% | -5% | 0% | -17% | -3%
CCN(CC)C(=O)CN(c1cc2c(cc1OC)oc1ccccc12)S(=O)(=O)c1ccccc1 | 10% | 19% | 9.3µM* | 10µM* | -7%
CCOc1ccc(CCNC(=O)CS(=O)Cc2nc(-c3ccc(C)cc3)oc2C)cc1 (stereo unspecified) | 13% | 22µM* | 5% | 7% | 5%
O=C(CN1C(=O)CCc2cc(S(=O)(=O)N3CCOCC3)ccc21)NCc1ccccc1Cl | x | -18% | x | x | x
COc1cc(CN2CCCC(CO)(Cc3cccc(Cl)c3)C2)cc(OC)c1O (stereo unspecified) | -4% | 28µM* | u | u | -13%
CCOC(=O)C(NS(=O)(=O)c1ccccc1)(C(F)(F)F)P(=O)(OC(C)C)OC(C)C (stereo unspecified) | 10% | 35µM* | x | -23% | 1%
O=C(NNc1nc2ccc(Cl)cc2s1)c1cc(-c2cccs2)nc2ccccc12 | -19% | -12% | u | 7.4µM* | 84%
CCOC(=O)c1c(-c2ccco2)csc1NC(=O)COC(=O)c1cnccn1 | x | 7.9µM* | 24% | u | -16%
Oc1cc(Cl)ccc1Oc1ccc(Cl)cc1Cl | x | x | 9.5µM* | 6µM* | 25%
Cc1ccc2nc(NC(=O)CCNS(=O)(=O)c3cccs3)sc2c1 | -6% | -22% | 6% | 89% | -10%
CCOc1cc(/C=C\[N+](=O)[O-])ccc1OCC(=O)N1CCOCC1 | x | 10µM* | u | u | 1%
CCc1ccc(NC(=O)C2=C(C)C(=O)OC23CCCCC3)cc1 | x | 0% | x | x | x
Cc1ccc(NC(CC(=O)c2ccccc2)C(=O)O)cc1Cl (stereo unspecified) | -7% | 0.79µM* | 392% | i | 1%
CCN1C(=O)c2n[nH]c(C(=O)OC)c2C1=O | 24% | 7% | u | 10µM* | -4%
COc1ccc2cc(CN(CCc3ccccc3)Cc3nnnn3Cc3ccco3)c(=O)[nH]c2c1 | -45% | u | 6.6µM* | 8% | -3%
O=c1cc(N=Nc2ccc(Cl)cc2)[nH]c(=O)[nH]1 | -66% | u | -9% | u | 1%
CCCN1C2=NCCCN2c2ccccc21 | 4% | 6% | -19% | u | 8%
CC1CCCCN1CCCNC(=O)C1CCCN(c2ncnc3c2nc2n3CCCCC2)C1 (stereo unspecified) | -1% | -18% | u | u | 1%
O=C(c1ccc(Br)o1)N1CCN(Cc2ccccc2Cl)CC1 | -39% | u | 12µM* | u | -10%
CCOc1cc(CNc2ccc(N(C)C)cc2)cc(Br)c1OCC(=O)NC(C)(C)C | -19% | -31% | 0.66µM* | u | 25µM*
O=C(CN(c1cccc(Cl)c1)S(=O)(=O)c1ccc(Cl)cc1)NCc1ccccn1 | -13% | -7% | u | u | 37%
COc1ccc(CCNC(=O)c2cc3c(=O)n4cccc(C)c4nc3n(Cc3ccncc3)c2=N)cc1 | -1% | -3% | -15% | x | x
O=C(NCC(c1ccco1)N1CCOCC1)c1ccc(F)c(F)c1 (stereo unspecified) | x | u | 52% | 0% | -4%
CC(=O)Nc1ccc(C(=O)Nc2cc(C)on2)cc1 | -1% | 1% | 63% | 18% | 14%
CC1CC(C)(C)NCc2ccccc21 (stereo unspecified) | 7% | -2% | 0% | 9.3µM* | 5%
SMILES | NS1 inh | Sm TGR inh | Pf growth 48h | Pf growth 96h | AMA1 RON2 block
CCn1c2ccccc2c2cc(NC(=O)COC(=O)c3ccc(O)cc3)ccc21 | x | 0% | 0% | 24% | 2%
COc1ccc(NC(=O)c2cccnn2)cc1 | 1% | -6% | 92% | u | 3%
OCC1CCCN(Cc2cn(Cc3ccccc3)nc2-c2cc3ccccc3o2)C1 (stereo unspecified) | -1% | u | 15µM* | -21% | 8%
O=C(NCC(=O)N1CCC(Cc2ccccc2)CC1)c1ccccc1F | x | x | x | x | 0%
O=C(NCc1ccco1)C1c2ccccc2Oc2ccccc21 | 4% | 40µM* | u | 2% | -18%
CN(CC(=O)Nc1ccc(F)cc1)C(=O)COC(=O)CSc1ccc(F)cc1 | x | -2% | 13% | 29% | 14%
COc1cccc(NC(=O)N2CCCC2C(=O)NC23CC4CC(CC(C4)C2)C3)c1 (stereo unspecified) | -3% | -12% | -1% | 2% | -2%
COc1ccccc1NC(=S)NNC(=O)c1ccc(O)cc1 | 1% | 8% | x | 0.37µM* | -10%
O=C(COc1ccccc1F)Nc1cc(S(=O)(=O)N2CCOCC2)ccc1N1CCOCC1 | x | 12% | 12µM* | u | -12%
Clc1cc(Cl)c(OCC#CI)cc1Cl | x | x | u | 13µM* | x
CC(C)Oc1ccc(CN=C(N)N=C(N)N)cc1Cl | 8% | -14% | 12µM* | u | 68%
CCc1ccc(C(=O)N2CCC(c3nc4ccccc4s3)CC2)cc1 | -37% | -16% | 13% | 3.3µM* | -3%
COc1ccccc1N(CC(=O)Nc1cccc(C(F)(F)F)c1)S(C)(=O)=O | 2% | 7% | -1% | 3% | 2%
COC(=O)C1=C(C)Nc2nnnn2C1c1ccc(Cl)cc1Cl (stereo unspecified) | -45% | 3% | 4.7µM* | u | -5%
CNC(=S)N1CCN(c2c(F)cc3c(=O)c(C(=O)O)cn(C4CC4)c3c2OC)CC1C (stereo unspecified) | 3% | -29% | x | 13µM* | 1%
CC(=O)c1ccc(N2CCN(C(=O)C3CCCN3S(=O)(=O)c3cccc4nsnc34)CC2)cc1 (stereo unspecified) | 13% | -2% | u | 13µM* | -3%
CCOc1ccc(NC(=O)C2CCC(CNc3c(N4CCCCC4)c(=O)c3=O)CC2)cc1 (stereo unspecified) | -6% | 10% | 6.6µM* | 5.9µM* | -4%
COc1ccc(/C=C/c2c(-c3cccc(C)c3)oc3ccc(N4CCOCC4)cc23)cc1 | x | x | x | x | -27%
CNC(=O)OCc1snc(-c2ccccc2)c1COC(=O)NC | x | x | x | x | -7%
C[C@@H]1CN([C@H](C)CO)C(=O)CCCn2cc(nn2)CO[C@H]1CN(C)S(=O)(=O)c1ccc2c(c1)OCCCO2 | x | x | x | x | 9%
CN(C)c1ccc(NS(=O)(=O)c2cc3c4c(c2)CC(=O)N4CCC3)cc1 | 11% | -13% | -26% | u | -12%
CCOC(=O)c1ccc(-n2c(CN3CCN(CC)CC3)nc3ccc([N+](=O)[O-])cc3c2=O)cc1 | x | -36% | u | u | 58%
O=C(Nc1ccc(Cl)c(S(=O)(=O)N2CCOCC2)c1)[C@@H]1CCCN1C(=O)c1cccs1 | x | -3% | u | u | 8%
